Assay results published in PubChem BioAssay AID1159580 (chemical genetic matrix, 2015).
Where “and” joins values, the source holds several entries; their conditions need not be identical. Equal entries are not always repeated. In all, about 5,500 compounds went through this assay and about 2,000 (36%) were called active. Another 18% or so got no clear call; they are omitted. No stated cut-off is given here; in the data, active means normalized growth mostly below about 0.91 (no sharp cut-off); inconclusive means no clear call, values can overlap the other calls; inactive means mostly above about 0.92. The list shows a part of the results.

Assay: chemical genetic growth profiling, strain panel (AID 1159580);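 further: tested at 20 µM; growth read once vehicle control cultures reached saturation at 30 °C; 1 = growth at the plate median or of vehicle wells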
Details: growth OD

Measured: normalized growth

Cn1cnc2c1c(=O)[nH]c(=O)n2C
inactive: S. cerevisiae deletion strains, locus YJR075W, strain HOC1, stronger effect = lower value 1.03 | S. cerevisiae deletion strains, locus YKL009W, strain mrt4, stronger effect = lower value 0.989 | S. cerevisiae deletion strains, locus YKL068W, stronger effect = lower value 1.01 | S. cerevisiae deletion strains, locus YKL085W, strain MDH1 (second series), stronger effect = lower value 1.01 | S. cerevisiae deletion strains, locus YKL085W, strain MDH1, stronger effect = lower value 1.01 | S. cerevisiae deletion strains, locus YKL160W, strain elf1, stronger effect = lower value 0.995 | S. cerevisiae deletion strains, locus YKL190W, strain CNB1, stronger effect = lower value 1.01 | S. cerevisiae deletion strains, locus YKR001C, strain vps1, stronger effect = lower value 1 | S. cerevisiae deletion strains, locus YKR026C, strain gcn3, stronger effect = lower value 0.961 | S. cerevisiae deletion strains, locus YKR091W, strain srl3, stronger effect = lower value 0.964 | S. cerevisiae deletion strains, locus YLL001W, strain dnm1, stronger effect = lower value 0.994 | S. cerevisiae deletion strains, locus YLL026W, stronger effect = lower value 0.996 | S. cerevisiae deletion strains, locus YLL041C, strain sdh2, stronger effect = lower value 1.01 | S. cerevisiae deletion strains, locus YLR027C, strain aat2, stronger effect = lower value 0.987 | S. cerevisiae deletion strains, locus YLR039C, strain RIC1, stronger effect = lower value 1.02 | S. cerevisiae deletion strains, locus YLR058C, strain SHM2, stronger effect = lower value 1.01 | S. cerevisiae deletion strains, locus YLR102C, strain apc9, stronger effect = lower value 1.01 | S. cerevisiae deletion strains, locus YLR113W, strain HOG1, stronger effect = lower value 0.973 | S. cerevisiae deletion strains, locus YLR221C, strain rsa3, stronger effect = lower value 0.976 | S. cerevisiae deletion strains, locus YLR258W, strain gsy2, stronger effect = lower value 1 | S. cerevisiae deletion strains, locus YLR262C, strain YPT6 (second series), stronger effect = lower value 0.978 | S. cerevisiae deletion strains, locus YLR262C, strain YPT6, stronger effect = lower value 1.04 | S. cerevisiae deletion strains, locus YLR268W, strain sec22, stronger effect = lower value 1.04 | S. cerevisiae deletion strains, locus YLR320W, strain mms22, stronger effect = lower value 1 | S. cerevisiae deletion strains, locus YLR330W, strain CHS5, stronger effect = lower value 1.01 | S. cerevisiae deletion strains, locus YLR342W, strain FKS1 (second series), stronger effect = lower value 1.01 | S. cerevisiae deletion strains, locus YLR342W, strain FKS1, stronger effect = lower value 0.978 | S. cerevisiae deletion strains, locus YLR357W, strain rsc2, stronger effect = lower value 1 | S. cerevisiae deletion strains, locus YLR370C, strain arc18, stronger effect = lower value 0.97 | S. cerevisiae deletion strains, locus YLR371W, strain rom2, stronger effect = lower value 1.03 | S. cerevisiae deletion strains, locus YLR384C, strain iki3, stronger effect = lower value 0.994 | S. cerevisiae deletion strains, locus YLR418C, strain cdc73, stronger effect = lower value 0.99 | S. cerevisiae deletion strains, locus YML016C, strain PPZ1, stronger effect = lower value 1.01 | S. cerevisiae deletion strains, locus YML032C, strain rad52, stronger effect = lower value 1.03 | S. cerevisiae deletion strains, locus YML120C, strain ndi1, stronger effect = lower value 0.959 | S. cerevisiae deletion strains, locus YML124C, strain tub3, stronger effect = lower value 1.01 | S. cerevisiae deletion strains, locus YMR058W, strain fet3, stronger effect = lower value 0.97 | S. cerevisiae deletion strains, locus YMR078C, strain ctf18, stronger effect = lower value 1.01 | S. cerevisiae deletion strains, locus YMR125W, strain sto1, stronger effect = lower value 0.978 | S. cerevisiae deletion strains, locus YMR129W, stronger effect = lower value 0.979 | S. cerevisiae deletion strains, locus YMR205C, strain PFK2, stronger effect = lower value 0.979 | S. cerevisiae deletion strains, locus YMR223W, strain ubp8, stronger effect = lower value 1 | S. cerevisiae deletion strains, locus YMR231W, strain pep5, stronger effect = lower value 1 | S. cerevisiae deletion strains, locus YMR263W, strain SAP30, stronger effect = lower value 1.01 and 0.995 | S. cerevisiae deletion strains, locus YMR307W, strain GAS1, stronger effect = lower value 0.981 and 0.999 | S. cerevisiae deletion strains, locus YNL067W, strain RPL9B, stronger effect = lower value 1.02 | S. cerevisiae deletion strains, locus YNL071W, strain lat1, stronger effect = lower value 0.983 | S. cerevisiae deletion strains, locus YNL128W, strain TEP1, stronger effect = lower value 1.02 and 1.01 | S. cerevisiae deletion strains, locus YNL153C, strain GIM3, stronger effect = lower value 1.01 | S. cerevisiae deletion strains, locus YNL175C, strain NOP13, stronger effect = lower value 0.995 | S. cerevisiae deletion strains, locus YNL183C, strain NPR1, stronger effect = lower value 0.948 | S. cerevisiae deletion strains, locus YNL197C, strain WHI3, stronger effect = lower value 1.02 | S. cerevisiae deletion strains, locus YNL209W, strain ssb2, stronger effect = lower value 0.986 | S. cerevisiae deletion strains, locus YNL224C, strain SQS1, stronger effect = lower value 1.01 | S. cerevisiae deletion strains, locus YNL233W, strain BNI4, stronger effect = lower value 1.01 | S. cerevisiae deletion strains, locus YNL248C, strain rpa49, stronger effect = lower value 0.978 | S. cerevisiae deletion strains, locus YNL250W, strain rad50, stronger effect = lower value 1.02 | S. cerevisiae deletion strains, locus YNL271C, strain bni1, stronger effect = lower value 1.01 | S. cerevisiae deletion strains, locus YNL298W, strain CLA4, stronger effect = lower value 1 | S. cerevisiae deletion strains, locus YNL307C, strain MCK1, stronger effect = lower value 1 | S. cerevisiae deletion strains, locus YNL322C, strain KRE1 (second series), stronger effect = lower value 0.953 | S. cerevisiae deletion strains, locus YNL322C, strain KRE1, stronger effect = lower value 1.01 and 1.02 | S. cerevisiae deletion strains, locus YNR049C, strain mso1, stronger effect = lower value 0.993 | S. cerevisiae deletion strains, locus YNR052C, strain pop2, stronger effect = lower value 1.01 | S. cerevisiae deletion strains, locus YOL006C, strain TOP1, stronger effect = lower value 1.06 | S. cerevisiae deletion strains, locus YOL012C, strain htz1 0.781 | S. cerevisiae deletion strains, locus YOL147C, strain pex11, stronger effect = lower value 1.01 | S. cerevisiae deletion strains, locus YOR001W, strain rrp6, stronger effect = lower value 0.986 | S. cerevisiae deletion strains, locus YOR061W, strain CKA2, stronger effect = lower value 1.01 | S. cerevisiae deletion strains, locus YOR069W, strain VPS5, stronger effect = lower value 1.01 | S. cerevisiae deletion strains, locus YOR070C, strain gyp1, stronger effect = lower value 1 | S. cerevisiae deletion strains, locus YOR080W, strain dia2, stronger effect = lower value 0.972 | S. cerevisiae deletion strains, locus YOR083W, strain WHI5 (second series), stronger effect = lower value 1 | S. cerevisiae deletion strains, locus YOR083W, strain WHI5, stronger effect = lower value 0.979 | S. cerevisiae deletion strains, locus YOR106W, strain vam3, stronger effect = lower value 0.977 | S. cerevisiae deletion strains, locus YOR136W, strain idh2, stronger effect = lower value 1.01 | S. cerevisiae deletion strains, locus YOR144C, strain elg1, stronger effect = lower value 1.01 | S. cerevisiae deletion strains, locus YOR184W, strain ser1, stronger effect = lower value 1.01 | S. cerevisiae deletion strains, locus YOR231W, strain MKK1, stronger effect = lower value 0.976 | S. cerevisiae deletion strains, locus YOR265W, strain rbl2, stronger effect = lower value 0.997 | S. cerevisiae deletion strains, locus YOR270C, strain vph1, stronger effect = lower value 0.986 | S. cerevisiae deletion strains, locus YOR290C, strain snf2, stronger effect = lower value 0.994 | S. cerevisiae deletion strains, locus YOR316C, strain cot1, stronger effect = lower value 1.01 | S. cerevisiae deletion strains, locus YPL051W, strain arl3, stronger effect = lower value 1 | S. cerevisiae deletion strains, locus YPL055C, strain LGE1, stronger effect = lower value 1.01 and 1.03 | S. cerevisiae deletion strains, locus YPL078C, strain atp4, stronger effect = lower value 0.979 | S. cerevisiae deletion strains, locus YPL106C, strain sse1, stronger effect = lower value 0.954 | S. cerevisiae deletion strains, locus YPL240C, strain hsp82, stronger effect = lower value 0.989 | S. cerevisiae deletion strains, locus YPL241C, strain CIN2, stronger effect = lower value 1.01 | S. cerevisiae deletion strains, locus YPL256C, strain CLN2, stronger effect = lower value 0.932 | S. cerevisiae deletion strains, locus YPR119W, strain clb2, stronger effect = lower value 1.02 | S. cerevisiae deletion strains, locus YPR141C, strain kar3, stronger effect = lower value 1.01 | S. cerevisiae deletion strains, locus YPR163C, strain tif3, stronger effect = lower value 1.01 | S. cerevisiae deletion strains, locus YPR167C, strain met16, stronger effect = lower value 1.01 | S. cerevisiae deletion strains, strain wtn01, stronger effect = lower value 1.01 | S. cerevisiae strains, strain wild type, stronger effect = lower value 1.01
